Reference: the supplement of paper PMC11732987, “Enantioselective OTUD7B fragment discovery through chemoproteomics screening and high-throughput optimisation” (Communications Chemistry, 2025)

Assays:
Assay in all cases: log2 ratio of Biotin-Ahx-Ub-VS probe labelling (fragment/DMSO); higher = less target engagement (more negative = stronger competition), active = hit call of the paper (q ≤ 0.05, log2 ratio ≤ -1)
Details in all cases: compound concentration: 200 uM; treatment time: 3 h
[1] = target: USP34 (UniProt Q70CQ2)
Method in brief: (§1)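 Fragment (200 µM) or vehicle was incubated for 3 h with triplicate HEK293T lysate samples of 495 µg, which were then treated with Biotin-Ahx-Ub-VS at 0.5 µM final for 1 h. Labelled DUBs were enriched on NeutrAvidin, digested with LysC and trypsin, and analysed by diaPASEF LC-MS/MS. Values are average log2 fragment/vehicle ratios from an unpaired t-test on global-median-normalised Spectronaut label-free quantities, using proteins with ≥2 unique peptides.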

[2] = target: T1, USP36 (UniProt Q9P275)
T1 sequence (whole entry): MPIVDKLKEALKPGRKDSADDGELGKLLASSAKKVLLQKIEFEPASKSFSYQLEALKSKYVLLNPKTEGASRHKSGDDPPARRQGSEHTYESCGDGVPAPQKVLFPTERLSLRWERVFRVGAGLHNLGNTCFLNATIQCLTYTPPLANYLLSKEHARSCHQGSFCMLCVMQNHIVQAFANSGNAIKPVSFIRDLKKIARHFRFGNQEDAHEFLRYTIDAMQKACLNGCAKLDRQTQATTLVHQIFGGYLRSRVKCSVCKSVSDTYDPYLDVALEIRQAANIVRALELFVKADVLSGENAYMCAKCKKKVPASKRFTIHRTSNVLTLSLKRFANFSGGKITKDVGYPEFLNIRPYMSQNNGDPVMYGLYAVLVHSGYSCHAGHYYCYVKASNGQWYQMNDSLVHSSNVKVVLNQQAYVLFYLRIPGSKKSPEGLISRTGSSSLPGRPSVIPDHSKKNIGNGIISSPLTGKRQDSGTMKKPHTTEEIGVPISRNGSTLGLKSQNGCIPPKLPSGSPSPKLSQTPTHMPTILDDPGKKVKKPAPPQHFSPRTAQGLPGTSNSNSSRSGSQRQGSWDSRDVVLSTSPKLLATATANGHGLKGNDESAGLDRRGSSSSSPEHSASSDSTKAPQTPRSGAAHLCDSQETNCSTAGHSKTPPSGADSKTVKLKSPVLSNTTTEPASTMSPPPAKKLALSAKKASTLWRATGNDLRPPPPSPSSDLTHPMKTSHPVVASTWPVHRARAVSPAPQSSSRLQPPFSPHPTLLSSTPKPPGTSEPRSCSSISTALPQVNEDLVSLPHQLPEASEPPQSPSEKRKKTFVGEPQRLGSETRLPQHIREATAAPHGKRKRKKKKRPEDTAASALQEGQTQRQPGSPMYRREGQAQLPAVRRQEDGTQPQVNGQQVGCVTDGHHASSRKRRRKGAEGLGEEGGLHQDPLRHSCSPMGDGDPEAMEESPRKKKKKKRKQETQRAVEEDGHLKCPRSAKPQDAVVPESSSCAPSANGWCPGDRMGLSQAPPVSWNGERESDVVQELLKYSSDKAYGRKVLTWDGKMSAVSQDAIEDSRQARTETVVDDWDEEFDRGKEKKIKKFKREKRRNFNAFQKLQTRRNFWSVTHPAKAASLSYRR
Method in brief: as §1

[3] = target: T2, USP38 (UniProt Q8NB14)
T2 sequence (whole entry): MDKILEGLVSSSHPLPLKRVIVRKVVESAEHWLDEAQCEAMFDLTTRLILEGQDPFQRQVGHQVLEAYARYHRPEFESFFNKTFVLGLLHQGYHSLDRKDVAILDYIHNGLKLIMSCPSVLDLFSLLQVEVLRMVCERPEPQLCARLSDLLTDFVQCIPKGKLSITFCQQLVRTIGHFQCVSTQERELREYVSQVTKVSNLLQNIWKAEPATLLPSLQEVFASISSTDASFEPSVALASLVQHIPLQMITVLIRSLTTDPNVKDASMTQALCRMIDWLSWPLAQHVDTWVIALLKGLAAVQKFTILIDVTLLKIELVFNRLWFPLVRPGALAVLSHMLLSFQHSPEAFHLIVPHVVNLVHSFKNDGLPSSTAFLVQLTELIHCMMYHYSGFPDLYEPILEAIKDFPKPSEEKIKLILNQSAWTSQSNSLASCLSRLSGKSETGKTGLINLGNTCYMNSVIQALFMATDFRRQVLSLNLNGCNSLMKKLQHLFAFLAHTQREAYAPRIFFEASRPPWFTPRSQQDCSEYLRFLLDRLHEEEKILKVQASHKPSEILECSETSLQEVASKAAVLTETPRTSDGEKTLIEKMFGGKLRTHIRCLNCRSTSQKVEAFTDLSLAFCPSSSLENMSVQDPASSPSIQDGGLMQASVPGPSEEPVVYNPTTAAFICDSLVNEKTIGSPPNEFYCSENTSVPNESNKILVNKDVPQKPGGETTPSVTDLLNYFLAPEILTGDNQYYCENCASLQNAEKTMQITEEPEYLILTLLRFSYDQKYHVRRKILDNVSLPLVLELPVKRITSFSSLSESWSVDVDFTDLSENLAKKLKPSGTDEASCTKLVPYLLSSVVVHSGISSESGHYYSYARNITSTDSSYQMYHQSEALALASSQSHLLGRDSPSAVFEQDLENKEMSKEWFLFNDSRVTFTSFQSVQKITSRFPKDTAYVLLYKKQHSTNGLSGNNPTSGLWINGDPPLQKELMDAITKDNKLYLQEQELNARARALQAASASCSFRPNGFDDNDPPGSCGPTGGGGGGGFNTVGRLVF
Method in brief: as §1

[4] = target: T3, USP39 (UniProt Q53GS9)
T3 sequence (whole entry): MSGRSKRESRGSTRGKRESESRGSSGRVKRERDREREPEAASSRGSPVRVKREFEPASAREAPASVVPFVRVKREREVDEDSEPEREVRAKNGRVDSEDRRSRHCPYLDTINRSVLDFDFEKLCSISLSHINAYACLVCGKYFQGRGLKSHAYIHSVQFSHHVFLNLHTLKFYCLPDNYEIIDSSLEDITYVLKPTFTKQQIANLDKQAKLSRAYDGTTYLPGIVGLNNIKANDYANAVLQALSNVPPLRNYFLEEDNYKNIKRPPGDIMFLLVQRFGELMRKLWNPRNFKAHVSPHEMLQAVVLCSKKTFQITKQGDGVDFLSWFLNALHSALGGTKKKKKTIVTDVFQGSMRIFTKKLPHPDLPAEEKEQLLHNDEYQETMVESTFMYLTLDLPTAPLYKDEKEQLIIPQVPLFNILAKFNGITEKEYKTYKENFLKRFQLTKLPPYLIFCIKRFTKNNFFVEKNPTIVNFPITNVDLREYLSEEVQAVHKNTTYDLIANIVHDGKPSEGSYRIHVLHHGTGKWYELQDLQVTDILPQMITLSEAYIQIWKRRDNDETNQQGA
Method in brief: as §1

[5] = target: T4, USP4 (UniProt Q13107)
T4 sequence (whole entry): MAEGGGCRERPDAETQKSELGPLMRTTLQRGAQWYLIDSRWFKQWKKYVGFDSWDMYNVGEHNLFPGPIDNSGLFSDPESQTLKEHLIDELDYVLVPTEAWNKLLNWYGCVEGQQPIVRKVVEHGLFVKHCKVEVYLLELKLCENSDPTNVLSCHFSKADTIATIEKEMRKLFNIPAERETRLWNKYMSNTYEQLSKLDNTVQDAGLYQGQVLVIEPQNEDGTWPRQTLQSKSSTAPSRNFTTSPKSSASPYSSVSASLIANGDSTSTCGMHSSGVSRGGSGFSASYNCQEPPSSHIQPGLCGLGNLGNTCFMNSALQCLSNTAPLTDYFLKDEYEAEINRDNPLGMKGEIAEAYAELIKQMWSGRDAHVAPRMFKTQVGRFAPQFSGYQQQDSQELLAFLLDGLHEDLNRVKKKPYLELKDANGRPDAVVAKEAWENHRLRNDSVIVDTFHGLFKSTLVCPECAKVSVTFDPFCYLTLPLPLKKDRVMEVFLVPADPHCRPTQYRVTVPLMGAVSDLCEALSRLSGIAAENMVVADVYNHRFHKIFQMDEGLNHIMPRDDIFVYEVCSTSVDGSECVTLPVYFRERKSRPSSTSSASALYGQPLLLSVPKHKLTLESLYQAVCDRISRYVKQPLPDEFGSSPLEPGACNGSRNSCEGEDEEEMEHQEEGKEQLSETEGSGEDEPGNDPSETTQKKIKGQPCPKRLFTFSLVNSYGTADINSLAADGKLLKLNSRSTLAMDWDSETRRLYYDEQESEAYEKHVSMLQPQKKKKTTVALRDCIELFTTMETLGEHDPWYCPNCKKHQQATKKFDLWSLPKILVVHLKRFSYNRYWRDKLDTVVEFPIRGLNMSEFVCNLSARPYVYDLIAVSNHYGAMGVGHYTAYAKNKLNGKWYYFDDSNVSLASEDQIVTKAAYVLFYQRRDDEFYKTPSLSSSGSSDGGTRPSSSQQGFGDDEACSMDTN
Method in brief: as §1

Measured: log2 ratio of Biotin-Ahx-Ub-VS probe labelling

Chain of USP34 (Q70CQ2 whole entry, the tested form may be a part): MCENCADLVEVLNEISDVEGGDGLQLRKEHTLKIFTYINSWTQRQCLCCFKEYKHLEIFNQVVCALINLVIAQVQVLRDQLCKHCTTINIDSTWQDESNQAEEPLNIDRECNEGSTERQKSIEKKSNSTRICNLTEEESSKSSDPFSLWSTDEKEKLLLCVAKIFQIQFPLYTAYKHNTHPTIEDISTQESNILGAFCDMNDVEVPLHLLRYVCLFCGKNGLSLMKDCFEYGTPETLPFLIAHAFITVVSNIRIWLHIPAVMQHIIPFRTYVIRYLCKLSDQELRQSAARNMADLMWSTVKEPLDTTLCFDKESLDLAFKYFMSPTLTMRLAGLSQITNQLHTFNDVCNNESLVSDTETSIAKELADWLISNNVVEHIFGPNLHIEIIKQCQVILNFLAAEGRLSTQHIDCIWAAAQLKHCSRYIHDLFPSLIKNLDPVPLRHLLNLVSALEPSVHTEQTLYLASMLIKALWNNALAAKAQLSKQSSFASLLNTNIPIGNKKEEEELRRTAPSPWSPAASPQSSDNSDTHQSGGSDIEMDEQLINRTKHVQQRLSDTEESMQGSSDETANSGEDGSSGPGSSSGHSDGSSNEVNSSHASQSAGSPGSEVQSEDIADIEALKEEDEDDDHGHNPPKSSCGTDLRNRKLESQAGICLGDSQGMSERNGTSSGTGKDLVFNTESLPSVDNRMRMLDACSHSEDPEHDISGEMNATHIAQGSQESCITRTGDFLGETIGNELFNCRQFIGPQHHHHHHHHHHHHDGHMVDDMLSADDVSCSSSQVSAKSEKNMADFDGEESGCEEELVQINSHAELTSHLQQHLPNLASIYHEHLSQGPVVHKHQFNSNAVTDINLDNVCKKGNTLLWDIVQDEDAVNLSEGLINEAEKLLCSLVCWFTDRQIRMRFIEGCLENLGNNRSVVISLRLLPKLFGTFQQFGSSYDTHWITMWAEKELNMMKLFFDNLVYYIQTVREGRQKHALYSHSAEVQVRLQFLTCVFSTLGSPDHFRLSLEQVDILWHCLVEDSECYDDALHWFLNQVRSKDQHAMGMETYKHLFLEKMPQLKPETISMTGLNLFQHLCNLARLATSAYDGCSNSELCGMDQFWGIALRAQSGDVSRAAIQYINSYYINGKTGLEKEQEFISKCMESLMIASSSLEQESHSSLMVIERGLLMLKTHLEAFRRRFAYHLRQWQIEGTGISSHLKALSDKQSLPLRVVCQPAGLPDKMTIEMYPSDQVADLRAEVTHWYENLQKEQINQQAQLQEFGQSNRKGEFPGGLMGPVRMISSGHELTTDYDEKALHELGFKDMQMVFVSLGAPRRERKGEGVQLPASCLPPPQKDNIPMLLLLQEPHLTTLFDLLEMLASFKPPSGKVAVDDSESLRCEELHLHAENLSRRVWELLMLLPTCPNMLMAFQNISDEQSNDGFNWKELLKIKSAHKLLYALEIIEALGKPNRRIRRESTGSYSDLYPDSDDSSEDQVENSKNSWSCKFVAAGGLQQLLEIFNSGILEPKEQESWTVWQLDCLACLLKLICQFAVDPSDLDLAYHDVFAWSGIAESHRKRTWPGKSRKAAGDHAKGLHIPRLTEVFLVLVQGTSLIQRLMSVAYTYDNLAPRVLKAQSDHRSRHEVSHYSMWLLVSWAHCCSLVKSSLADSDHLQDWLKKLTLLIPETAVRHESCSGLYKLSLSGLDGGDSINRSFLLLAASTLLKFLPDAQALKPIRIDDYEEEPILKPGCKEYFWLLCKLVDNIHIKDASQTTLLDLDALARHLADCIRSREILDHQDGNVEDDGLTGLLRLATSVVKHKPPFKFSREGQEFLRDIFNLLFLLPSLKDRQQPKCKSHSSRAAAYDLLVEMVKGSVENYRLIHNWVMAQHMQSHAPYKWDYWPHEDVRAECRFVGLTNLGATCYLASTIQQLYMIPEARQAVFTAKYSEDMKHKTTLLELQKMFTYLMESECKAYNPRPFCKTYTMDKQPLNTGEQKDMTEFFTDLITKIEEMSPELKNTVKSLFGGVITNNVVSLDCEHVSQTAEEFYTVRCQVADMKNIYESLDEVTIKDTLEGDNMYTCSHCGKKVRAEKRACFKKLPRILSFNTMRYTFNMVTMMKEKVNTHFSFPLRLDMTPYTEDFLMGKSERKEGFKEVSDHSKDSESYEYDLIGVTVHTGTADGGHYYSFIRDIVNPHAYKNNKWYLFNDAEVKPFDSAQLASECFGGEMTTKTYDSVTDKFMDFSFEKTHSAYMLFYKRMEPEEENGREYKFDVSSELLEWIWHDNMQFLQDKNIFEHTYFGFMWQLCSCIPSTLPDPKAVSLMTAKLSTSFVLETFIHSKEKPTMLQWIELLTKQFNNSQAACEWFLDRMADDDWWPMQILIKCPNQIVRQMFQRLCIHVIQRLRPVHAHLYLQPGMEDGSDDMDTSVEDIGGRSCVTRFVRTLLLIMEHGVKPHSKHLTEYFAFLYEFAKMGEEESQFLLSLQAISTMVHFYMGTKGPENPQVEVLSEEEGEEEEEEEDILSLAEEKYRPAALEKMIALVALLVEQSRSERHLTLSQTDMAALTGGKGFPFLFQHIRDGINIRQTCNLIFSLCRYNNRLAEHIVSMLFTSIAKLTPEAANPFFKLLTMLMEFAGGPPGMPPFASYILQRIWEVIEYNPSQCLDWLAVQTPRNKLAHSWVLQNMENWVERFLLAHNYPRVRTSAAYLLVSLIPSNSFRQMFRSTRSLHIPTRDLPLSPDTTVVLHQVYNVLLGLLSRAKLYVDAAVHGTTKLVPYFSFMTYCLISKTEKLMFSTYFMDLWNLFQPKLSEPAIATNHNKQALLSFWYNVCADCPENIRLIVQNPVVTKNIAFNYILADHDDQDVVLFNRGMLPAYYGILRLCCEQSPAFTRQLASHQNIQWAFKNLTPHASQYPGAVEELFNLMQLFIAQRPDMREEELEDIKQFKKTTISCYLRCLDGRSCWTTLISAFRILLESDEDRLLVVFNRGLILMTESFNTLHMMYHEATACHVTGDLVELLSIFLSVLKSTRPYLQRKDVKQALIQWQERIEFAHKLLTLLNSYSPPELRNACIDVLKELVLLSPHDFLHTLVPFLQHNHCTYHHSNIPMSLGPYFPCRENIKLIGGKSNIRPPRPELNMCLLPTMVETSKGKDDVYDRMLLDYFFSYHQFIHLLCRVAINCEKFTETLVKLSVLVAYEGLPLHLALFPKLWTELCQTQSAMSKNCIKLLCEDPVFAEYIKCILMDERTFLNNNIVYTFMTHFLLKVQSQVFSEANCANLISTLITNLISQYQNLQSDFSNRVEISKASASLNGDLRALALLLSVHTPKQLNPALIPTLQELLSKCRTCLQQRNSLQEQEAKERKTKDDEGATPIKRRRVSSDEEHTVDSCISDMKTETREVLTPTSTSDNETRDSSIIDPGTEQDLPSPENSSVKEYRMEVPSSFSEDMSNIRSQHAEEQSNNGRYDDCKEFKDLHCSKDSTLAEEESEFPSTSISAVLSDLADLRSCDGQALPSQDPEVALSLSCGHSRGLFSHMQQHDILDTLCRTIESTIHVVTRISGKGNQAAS

Cl.O=C(CCl)NC1(c2ncccn2)CCC1
inactive: [1] 0.0452 | [2] 0.109 | [3] 0.0726 | [4] 0.133 | [5] 0.0299
